{"source": "PubChem BioAssay AID1159580", "about": "(chemical genetic matrix, 2015)", "experiment": "chemical genetic growth profiling, strain panel (AID 1159580);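 also: tested at 20 µM; growth read once vehicle control cultures reached saturation at 30 °C; 1 = growth at the plate median or of vehicle wells; lower values mean less growth of the strain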", "details": "growth OD", "note": "Hit rate of the full screen: of about 5,500 compounds, about 2,000 (36%) were called active. Inconclusive results (about 18%) are left out. The list shows a part of the results. Unmarked numbers belong to inactive results. Rule as the data show it: active = normalized growth mostly below about 0.91 (no sharp cut-off); inconclusive = no clear call, values can overlap the other calls; inactive = mostly above about 0.92.", "data": [{"smiles": "C=CCc1ccc(O)c(OC)c1", "values": [{"measurement": "normalized growth", "setting": "S. cerevisiae deletion strains, locus YJL187C, strain SWE1, active compounds read low", "result": 0.999}, {"measurement": "normalized growth", "setting": "S. cerevisiae deletion strains, locus YJR043C, strain POL32, active compounds read low", "result": 0.913}, {"measurement": "normalized growth", "setting": "S. cerevisiae deletion strains, locus YJR066W, strain TOR1, active compounds read low", "result": 0.973}, {"measurement": "normalized growth", "setting": "S. cerevisiae deletion strains, locus YJR075W, strain HOC1, active compounds read low", "result": 0.885}, {"measurement": "normalized growth", "setting": "S. cerevisiae deletion strains, locus YKL009W, strain mrt4, active compounds read low", "result": 0.998}, {"measurement": "normalized growth", "setting": "S. cerevisiae deletion strains, locus YKL068W, active compounds read low", "result": "0.923 (active)"}, {"measurement": "normalized growth", "setting": "S. cerevisiae deletion strains, locus YKL085W, strain MDH1 (second series), active compounds read low", "result": "0.894 (active)"}, {"measurement": "normalized growth", "setting": "S. cerevisiae deletion strains, locus YKL085W, strain MDH1, active compounds read low", "result": "0.894 (active)"}, {"measurement": "normalized growth", "setting": "S. cerevisiae deletion strains, locus YKL160W, strain elf1, active compounds read low", "result": 1.02}, {"measurement": "normalized growth", "setting": "S. cerevisiae deletion strains, locus YKR001C, strain vps1, active compounds read low", "result": "0.813 (active)"}, {"measurement": "normalized growth", "setting": "S. cerevisiae deletion strains, locus YKR026C, strain gcn3, active compounds read low", "result": 0.989}, {"measurement": "normalized growth", "setting": "S. cerevisiae deletion strains, locus YKR091W, strain srl3, active compounds read low", "result": 0.992}, {"measurement": "normalized growth", "setting": "S. cerevisiae deletion strains, locus YLL001W, strain dnm1, active compounds read low", "result": 1.02}, {"measurement": "normalized growth", "setting": "S. cerevisiae deletion strains, locus YLL026W, active compounds read low", "result": 0.989}, {"measurement": "normalized growth", "setting": "S. cerevisiae deletion strains, locus YLL041C, strain sdh2, active compounds read low", "result": 0.989}, {"measurement": "normalized growth", "setting": "S. cerevisiae deletion strains, locus YLR027C, strain aat2, active compounds read low", "result": 0.99}, {"measurement": "normalized growth", "setting": "S. cerevisiae deletion strains, locus YLR039C, strain RIC1, active compounds read low", "result": "0.605 (active)"}, {"measurement": "normalized growth", "setting": "S. cerevisiae deletion strains, locus YLR058C, strain SHM2, active compounds read low", "result": 0.949}, {"measurement": "normalized growth", "setting": "S. cerevisiae deletion strains, locus YLR102C, strain apc9, active compounds read low", "result": 0.95}, {"measurement": "normalized growth", "setting": "S. cerevisiae deletion strains, locus YLR113W, strain HOG1, active compounds read low", "result": 0.962}, {"measurement": "normalized growth", "setting": "S. cerevisiae deletion strains, locus YLR221C, strain rsa3, active compounds read low", "result": 1.01}, {"measurement": "normalized growth", "setting": "S. cerevisiae deletion strains, locus YLR258W, strain gsy2, active compounds read low", "result": 1.01}, {"measurement": "normalized growth", "setting": "S. cerevisiae deletion strains, locus YLR262C, strain YPT6 (second series), active compounds read low", "result": 0.998}, {"measurement": "normalized growth", "setting": "S. cerevisiae deletion strains, locus YLR262C, strain YPT6, active compounds read low", "result": 0.674}, {"measurement": "normalized growth", "setting": "S. cerevisiae deletion strains, locus YLR268W, strain sec22, active compounds read low", "result": 1.01}, {"measurement": "normalized growth", "setting": "S. cerevisiae deletion strains, locus YLR320W, strain mms22, active compounds read low", "result": 0.996}, {"measurement": "normalized growth", "setting": "S. cerevisiae deletion strains, locus YLR330W, strain CHS5, active compounds read low", "result": "0.885 (active)"}, {"measurement": "normalized growth", "setting": "S. cerevisiae deletion strains, locus YLR342W, strain FKS1 (second series), active compounds read low", "result": 0.888}, {"measurement": "normalized growth", "setting": "S. cerevisiae deletion strains, locus YLR342W, strain FKS1, active compounds read low", "result": 0.999}, {"measurement": "normalized growth", "setting": "S. cerevisiae deletion strains, locus YLR357W, strain rsc2, active compounds read low", "result": 0.992}, {"measurement": "normalized growth", "setting": "S. cerevisiae deletion strains, locus YLR370C, strain arc18, active compounds read low", "result": 0.997}, {"measurement": "normalized growth", "setting": "S. cerevisiae deletion strains, locus YLR371W, strain rom2, active compounds read low", "result": "0.692 (active)"}, {"measurement": "normalized growth", "setting": "S. cerevisiae deletion strains, locus YLR384C, strain iki3, active compounds read low", "result": 0.991}, {"measurement": "normalized growth", "setting": "S. cerevisiae deletion strains, locus YLR418C, strain cdc73, active compounds read low", "result": "0.799 (active)"}, {"measurement": "normalized growth", "setting": "S. cerevisiae deletion strains, locus YML016C, strain PPZ1, active compounds read low", "result": "0.91 (active)"}, {"measurement": "normalized growth", "setting": "S. cerevisiae deletion strains, locus YML032C, strain rad52, active compounds read low", "result": 0.93}, {"measurement": "normalized growth", "setting": "S. cerevisiae deletion strains, locus YML120C, strain ndi1, active compounds read low", "result": 1.03}, {"measurement": "normalized growth", "setting": "S. cerevisiae deletion strains, locus YML124C, strain tub3, active compounds read low", "result": "0.917 (active)"}, {"measurement": "normalized growth", "setting": "S. cerevisiae deletion strains, locus YMR058W, strain fet3, active compounds read low", "result": 1}, {"measurement": "normalized growth", "setting": "S. cerevisiae deletion strains, locus YMR078C, strain ctf18, active compounds read low", "result": 0.917}, {"measurement": "normalized growth", "setting": "S. cerevisiae deletion strains, locus YMR125W, strain sto1, active compounds read low", "result": 0.965}, {"measurement": "normalized growth", "setting": "S. cerevisiae deletion strains, locus YMR129W, active compounds read low", "result": 0.984}, {"measurement": "normalized growth", "setting": "S. cerevisiae deletion strains, locus YMR205C, strain PFK2, active compounds read low", "result": 0.995}, {"measurement": "normalized growth", "setting": "S. cerevisiae deletion strains, locus YMR223W, strain ubp8, active compounds read low", "result": 0.936}, {"measurement": "normalized growth", "setting": "S. cerevisiae deletion strains, locus YMR231W, strain pep5, active compounds read low", "result": 0.983}, {"measurement": "normalized growth", "setting": "S. cerevisiae deletion strains, locus YMR307W, strain GAS1, active compounds read low", "result": 1}, {"measurement": "normalized growth", "setting": "S. cerevisiae deletion strains, locus YNL067W, strain RPL9B, active compounds read low", "result": 0.97}, {"measurement": "normalized growth", "setting": "S. cerevisiae deletion strains, locus YNL071W, strain lat1, active compounds read low", "result": 0.959}, {"measurement": "normalized growth", "setting": "S. cerevisiae deletion strains, locus YNL153C, strain GIM3, active compounds read low", "result": 0.991}, {"measurement": "normalized growth", "setting": "S. cerevisiae deletion strains, locus YNL183C, strain NPR1, active compounds read low", "result": 0.928}, {"measurement": "normalized growth", "setting": "S. cerevisiae deletion strains, locus YNL209W, strain ssb2, active compounds read low", "result": 0.999}, {"measurement": "normalized growth", "setting": "S. cerevisiae deletion strains, locus YNL233W, strain BNI4, active compounds read low", "result": 0.901}, {"measurement": "normalized growth", "setting": "S. cerevisiae deletion strains, locus YNL248C, strain rpa49, active compounds read low", "result": 1}, {"measurement": "normalized growth", "setting": "S. cerevisiae deletion strains, locus YNL250W, strain rad50, active compounds read low", "result": 0.924}, {"measurement": "normalized growth", "setting": "S. cerevisiae deletion strains, locus YNL271C, strain bni1, active compounds read low", "result": 0.931}, {"measurement": "normalized growth", "setting": "S. cerevisiae deletion strains, locus YNL298W, strain CLA4, active compounds read low", "result": 0.995}, {"measurement": "normalized growth", "setting": "S. cerevisiae deletion strains, locus YNL307C, strain MCK1, active compounds read low", "result": 0.932}, {"measurement": "normalized growth", "setting": "S. cerevisiae deletion strains, locus YNL322C, strain KRE1 (second series), active compounds read low", "result": 0.993}, {"measurement": "normalized growth", "setting": "S. cerevisiae deletion strains, locus YNR049C, strain mso1, active compounds read low", "result": 0.988}, {"measurement": "normalized growth", "setting": "S. cerevisiae deletion strains, locus YNR052C, strain pop2, active compounds read low", "result": 1.01}, {"measurement": "normalized growth", "setting": "S. cerevisiae deletion strains, locus YOL012C, strain htz1", "result": 0.778}, {"measurement": "normalized growth", "setting": "S. cerevisiae deletion strains, locus YOL147C, strain pex11, active compounds read low", "result": 0.939}, {"measurement": "normalized growth", "setting": "S. cerevisiae deletion strains, locus YOR001W, strain rrp6, active compounds read low", "result": 1.01}, {"measurement": "normalized growth", "setting": "S. cerevisiae deletion strains, locus YOR061W, strain CKA2, active compounds read low", "result": 0.948}, {"measurement": "normalized growth", "setting": "S. cerevisiae deletion strains, locus YOR069W, strain VPS5, active compounds read low", "result": 0.948}, {"measurement": "normalized growth", "setting": "S. cerevisiae deletion strains, locus YOR070C, strain gyp1, active compounds read low", "result": 0.996}, {"measurement": "normalized growth", "setting": "S. cerevisiae deletion strains, locus YOR080W, strain dia2, active compounds read low", "result": 0.989}, {"measurement": "normalized growth", "setting": "S. cerevisiae deletion strains, locus YOR083W, strain WHI5, active compounds read low", "result": 1.04}, {"measurement": "normalized growth", "setting": "S. cerevisiae deletion strains, locus YOR106W, strain vam3, active compounds read low", "result": 1.04}, {"measurement": "normalized growth", "setting": "S. cerevisiae deletion strains, locus YOR136W, strain idh2, active compounds read low", "result": 0.992}, {"measurement": "normalized growth", "setting": "S. cerevisiae deletion strains, locus YOR144C, strain elg1, active compounds read low", "result": 0.937}, {"measurement": "normalized growth", "setting": "S. cerevisiae deletion strains, locus YOR184W, strain ser1, active compounds read low", "result": 0.973}, {"measurement": "normalized growth", "setting": "S. cerevisiae deletion strains, locus YOR231W, strain MKK1, active compounds read low", "result": 0.982}, {"measurement": "normalized growth", "setting": "S. cerevisiae deletion strains, locus YOR265W, strain rbl2, active compounds read low", "result": 0.999}, {"measurement": "normalized growth", "setting": "S. cerevisiae deletion strains, locus YOR270C, strain vph1, active compounds read low", "result": 0.964}, {"measurement": "normalized growth", "setting": "S. cerevisiae deletion strains, locus YOR290C, strain snf2, active compounds read low", "result": 0.986}, {"measurement": "normalized growth", "setting": "S. cerevisiae deletion strains, locus YOR316C, strain cot1, active compounds read low", "result": 0.939}, {"measurement": "normalized growth", "setting": "S. cerevisiae deletion strains, locus YPL051W, strain arl3, active compounds read low", "result": 1.02}, {"measurement": "normalized growth", "setting": "S. cerevisiae deletion strains, locus YPL078C, strain atp4, active compounds read low", "result": 1.01}, {"measurement": "normalized growth", "setting": "S. cerevisiae deletion strains, locus YPL106C, strain sse1, active compounds read low", "result": 0.948}, {"measurement": "normalized growth", "setting": "S. cerevisiae deletion strains, locus YPL240C, strain hsp82, active compounds read low", "result": 0.993}, {"measurement": "normalized growth", "setting": "S. cerevisiae deletion strains, locus YPL256C, strain CLN2, active compounds read low", "result": 0.973}, {"measurement": "normalized growth", "setting": "S. cerevisiae deletion strains, locus YPR119W, strain clb2, active compounds read low", "result": "0.916 (active)"}, {"measurement": "normalized growth", "setting": "S. cerevisiae deletion strains, locus YPR141C, strain kar3, active compounds read low", "result": "0.879 (active)"}, {"measurement": "normalized growth", "setting": "S. cerevisiae deletion strains, locus YPR163C, strain tif3, active compounds read low", "result": 0.969}, {"measurement": "normalized growth", "setting": "S. cerevisiae deletion strains, locus YPR167C, strain met16, active compounds read low", "result": 0.947}, {"measurement": "normalized growth", "setting": "S. cerevisiae deletion strains, strain wtn01, active compounds read low", "result": 0.988}, {"measurement": "normalized growth", "setting": "S. cerevisiae strains, strain wild type, active compounds read low", "result": 0.95}]}]}
